# Source: PubChem (National Center for Advancing Translational Sciences (NCATS))
# Rab9 prom act: activators of Rab9 promoter. Potency, µM (top dose mostly 9.22 µM), inactives show top-dose activation, negative = inhibition, actives largely listed as activators. Huh7 Rab9 promoter-luciferase reporter, luminescence, 24 h. AID 485297. 320,000 tested, 2.8% active; also: % of control where 0% means no effect; nearly all actives have a fitted effect of over 60% in size
#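 Rab9 promoter-driven luciferase in stably transfected Huh7 cells; 1500 cells/well rested 2 h, exposed to compound in DMSO for 24 h at 37 °C, 5% CO2. Luminescence read 10 min after adding luciferase reagent at ambient temperature.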
# FLuc counter: counter-screen for miR-21 project: firefly luciferase inhibitors or activators; Potency, µM (highest dose often 57.5 µM), inactives show at the highest dose activity change, negative = inhibition, most hits filed as inhibitors; P08659; AID 588342; 360,000 tested, 6.9% active; purified FLuc, Km substrates, luminescence inhibition;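 also: plate controls were vehicle for no effect and reference inhibitor for full effect; nearly all actives have a fitted effect of over 55% in size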
# Target sequence (P08659 whole entry, looked up): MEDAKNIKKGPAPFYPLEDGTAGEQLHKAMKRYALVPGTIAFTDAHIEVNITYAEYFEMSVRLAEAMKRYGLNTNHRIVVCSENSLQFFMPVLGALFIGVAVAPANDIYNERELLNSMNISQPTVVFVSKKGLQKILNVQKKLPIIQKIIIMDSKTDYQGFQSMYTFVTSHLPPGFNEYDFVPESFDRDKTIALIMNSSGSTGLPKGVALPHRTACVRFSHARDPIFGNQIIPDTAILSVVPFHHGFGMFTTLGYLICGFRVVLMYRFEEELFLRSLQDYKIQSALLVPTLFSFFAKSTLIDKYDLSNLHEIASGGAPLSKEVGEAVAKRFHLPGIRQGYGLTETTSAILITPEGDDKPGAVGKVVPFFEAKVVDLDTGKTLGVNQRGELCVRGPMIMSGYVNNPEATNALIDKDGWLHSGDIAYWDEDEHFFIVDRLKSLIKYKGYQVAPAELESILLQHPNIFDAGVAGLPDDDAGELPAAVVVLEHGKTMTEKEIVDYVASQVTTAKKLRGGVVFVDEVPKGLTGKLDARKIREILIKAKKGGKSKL
#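 Purified P. pyralis luciferase (10nM final) with 10uM D-luciferin and 10uM ATP (Km levels) in 50mM Tris acetate pH 7.5, 10mM Mg acetate, 0.01% Tween-20, 0.05% BSA; qHTS 6-point titration, ~60 µM downward; luminescence read.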
# ELG1 genotoxic: genotoxicity induction in ELG1-luciferase HEK293T cells. HEK293T ELG1-luciferase reporter, luminescence, 16 h. AID 504466. 330,000 tested, 1.3% active. Potency, µM (titrated, usually from 46 µM), inactives show top-dose activity change, positive = activation, usual class: activators; also: % of control where 0% means no effect; nearly all actives have a fitted effect of over 60% in size
#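 Screening used a luciferase reporter fused to human ELG1 in HEK293T cells. Luminescence was read on a CCD plate imager after 16 hr exposure and 30 min ONE-Glo incubation.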
# uPA generation: inhibitors of cell surface uPA generation; cell surface uPA generation assay, qHTS; Potency, µM (doses to about 38.3 µM), for inactives: at the top dose activity change, negative = inhibition, most hits filed as inhibitors; 330,000 tested, 0.31% active; AID 540303; active = well fitted inhibition curve with a large enough effect; inconclusive = small, poorly fitted or top-dose-only effect; inactive = no such curve, though single readings can be large or run the other way; tested in mouse RAW 264.7 cells; also: % is scaled to controls: 0 for no effect and ±100 for the full control effect; nearly all actives have a fitted effect of over 55% in size
# SMN2 splice enh: enhancers of SMN2 splice variant expression; HEK293 SMN2-luciferase splicing reporter, luminescence, 30-36 h; Potency, µM (doses to about 46.1 µM), for inactives: top-dose activity change, positive = activation, hits mostly activators; 210,000 tested, 2.8% active; also: % of control where 0% means no effect; nearly all actives have a fitted effect of over 55% in size
#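 HEK293 cells carry an SMN2 minigene-luciferase reporter in which exon 7 inclusion puts luciferase in frame. Cells were seeded at 2000 cells/well, attached for 10-12 hours, then exposed to compounds for 30-36 hours at 37C before ONE-Glo luminescence.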
# NPC1 promoter act: activators of NPC1 promoter; Huh7 NPC1 promoter luciferase reporter, 24 h; Potency, µM (titrated, usually from 9.22 µM), for the others: top-dose activation, usual class: activators; 320,000 tested, 2.4% active; AID 485313; also: % of control where 0% means no effect; nearly all actives have a fitted effect of over 60% in size
#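 Compounds in DMSO were transferred onto Huh7 NPC1-luciferase reporter cells pre-incubated 2 h; after 24 h at 37 °C, Amplite reagent was dispensed and luminescence recorded 10 min later.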
# The depositor's hits bear a star; u = inconclusive; x = no result given; [ ] = another dose, or the depositor's remark. The list is not random: actives were taken first. Their share in the collection is about 7.3%. Unless noted, calls follow the shape of the dose curve; as a rule, active = well fitted curve in the direction sought with a large enough effect; inconclusive = small, poorly fitted or top-dose-only effect, or another doubt; inactive = no such curve, though single readings can be large; an effect the other way counts as inactive or inconclusive. Potency is read from the fitted curve at half-maximal effect.
SMILES,Rab9 prom act,FLuc counter,ELG1 genotoxic,uPA generation,SMN2 splice enh,NPC1 promoter act
CCOC(=O)c1cc(NC(=O)COC)ccc1O,-5%,1%,1%,x,x,-4%
O=C(c1ccc2c(c1)OCO2)N1CCc2ccccc21,u,u,u,-4%,x,u
O=C(Cc1ccccc1F)Nc1ccc(SC(F)F)cc1,1.6µM*,5.4µM*,u,1%,13µM*,4µM*
CCC(=O)Nc1ccc(NC(=O)c2ccccc2Cl)nc1,26%,u,u,-3%,u,13%
O=C(CS(=O)(=O)c1ccc(Cl)cc1)Nc1nc2ccc(Br)cc2s1,x,-5%,x,x,x,x
CC(=O)Nc1ccc(C2C(=O)c3ccccc3C2=O)cc1,u,2.1µM*,23µM*,2%,x,u
COc1ccc(OC)c(C2CC(=O)Oc3c2c(=O)n(C)c2ccccc32)c1 (centres undefined),x,u,x,x,5%,x
CCOc1ccc(S(=O)(=O)Nc2nc3ccc(OC)cc3s2)cc1,1%,2%,6%,2%,-3%,-4%
Cc1cc(NC(=O)CC(C)C)c(=O)n(Cc2ccccc2F)c1,-2%,0%,1%,-3%,x,-2%
Cc1cc(C(=O)Nc2sc3c(c2C#N)CCCC3)no1,1.6µM*,2.4µM*,u,x,6.3µM*,3.2µM*
Cc1nc2scc(-c3ccccc3)c2c(=O)n1N=C1C=CC(=O)C=C1,u,19µM*,u,-8%,x,23%
O=C(CCn1cnc2ccccc21)N/N=C/c1ccccc1O,-35%,8.5µM*,u,u,-53%,1%
COc1ccc2nc(NC(=O)CSc3nnc(N)s3)sc2c1,2µM*,u,16%,13%,10µM*,u
CCc1cc2c(cc3c(=O)n(CC(=O)NC4CCCCC4)ncn32)s1,x,-2%,x,x,7%,x
Cc1ccc(-c2c(CN3CCN(c4cccc(C)c4)C(C)C3)csc2C)cc1 (centres undefined),x,0%,x,x,x,x
Cc1ccc(CSc2nc3ccncc3n2Cc2nc(-c3ccc(Cl)cc3)oc2C)cc1,x,u,x,x,0%,x
Cn1c(=O)cc(OCCCC(=O)NCc2ccco2)c2ccccc21,-4%,-2%,18µM*,-11%,10µM*,-8%
O=C(Nc1ccc(-c2noc(-c3ccccc3F)n2)cc1)c1cccs1,1.6µM*,u,u,1%,14µM*,u
C=CCN1C(=O)/C(=C/c2ccc(-c3ccc(F)cc3)o2)SC1=S,9%,u,3%,-1%,x,19%
O=C(NCC(c1ccc2c(c1)OCO2)N1CCN(c2ccccc2)CC1)c1ccccc1 (centres undefined),x,-11%,x,x,x,x
CN1C(=O)C(C(=O)Nc2ccccc2F)c2ccccc21 (centres undefined),3%,19µM*,-1%,-4%,8%,0%
CC1CC(C)CN(C(=O)CSc2nnc(-c3ccc(F)cc3)o2)C1 (centres undefined),-8%,2%,-1%,8%,-7%,-2%
CCc1ccc(-n2nc(CO)c(C(=O)NCC(c3ccccc3)c3ccccc3)n2)cc1,x,-1%,x,x,-1%,x
Cc1ccc(C(=O)CSc2nc(-c3ccccc3)nc3c2CCCC3)cc1,x,-8%,x,x,-5%,x
Cc1ccc(NS(=O)(=O)c2ccc(C(=O)N3CCN(S(=O)(=O)c4ccccc4)CC3)cc2)cc1,-11%,6%,-9%,7.1µM*,x,-5%
SMILES,Rab9 prom act,FLuc counter,ELG1 genotoxic,uPA generation,SMN2 splice enh,NPC1 promoter act
COc1cccc(C(=O)Nc2cc(Cl)c(O)c(Cl)c2)c1,12%,15µM*,8%,u,x,u
COc1ccc(C(=O)Nc2cnc(NC(=O)c3cccs3)cc2C)cc1,u,17µM*,u,4%,x,u
CC(C)N(Cc1ccccc1)C(=O)CCS(=O)(=O)c1cc2c(cc1Cl)NC(=O)CO2,x,-3%,x,x,x,x
O=S(=O)(NCCc1csc2nc(-c3ccc(F)cc3)nn12)c1ccc2c(c1)OCCO2,x,-16%,x,x,x,x
COc1cc(C(=S)N2CCCC2)ccc1OCc1ccc(C)cc1,u,u,21µM*,1%,x,u
S=C(c1ccc(-c2ccccc2Cl)o1)N1CCCCC1,3.5µM*,5.4µM*,u,-2%,13µM*,2.8µM*
COc1ccccc1C(=O)Nc1ccc2nc(SCCOc3ccccc3C)sc2c1,x,4%,x,x,x,x
Cc1ccc(Nc2nc(-c3cccs3)cs2)nc1,0.45µM*,0.24µM*,0.52µM*,u,1.4µM*,0.45µM*
Cc1ccc(CNC(=O)c2ccc3c(=O)n(-c4ccccc4)c(=O)[nH]c3c2)cc1,x,1%,x,x,-8%,x
O=C(Nc1ccc(Br)cc1)N1CCCCCC1,2.2µM*,11µM*,u,-11%,x,u
COc1cccc(/C=N/N=C(\N)c2nonc2N)c1O,2.5µM*,u,18µM*,3%,u,u
Cc1ccc(C(C)C)c(OCC(=O)N/N=C2\CC(=O)CC(C)(C)C2)c1,-6%,1%,-27%,-1%,x,-9%
COc1ccc(/C=C2/SC(=O)NC2=O)cc1,3.2µM*,4.3µM*,u,u,x,u
CN(C)/C=C/C(=O)c1ccc(Cl)cc1,13%,u,6%,x,-14%,19%
COc1ccccc1NC(=O)CSc1nnc(CNC(=O)c2ccco2)n1C,-1%,-1%,1%,2%,x,1%
C[n+]1cc(C(=O)N2CCCCC2)ccc1/C=C/c1c[nH]c2ccccc12,-11%,-4%,-4%,1%,x,-1%
C[C@@H]1Oc2ccccc2C=C1/C=C/C(=O)O,x,x,x,x,18%,x
O=C(NCc1ccccc1Cl)C1CCN(C(=O)N2CCOc3ccccc32)CC1,x,2%,x,x,x,x
CC(=O)Nc1cccc(-c2csc(NCc3ccco3)n2)c1,1%,17µM*,u,2%,u,8%
COc1ccc(OC)c(C2NC(=O)NC(C)=C2C(=O)Nc2ccc(F)cc2)c1 (centres undefined),x,-7%,x,x,9%,x
CCOC(=O)c1c(C)oc2nc(C)nc(NCCCN3CCN(c4ccccc4OC)CC3)c12,x,-8%,x,x,x,x
Cc1ccc(NC(=O)Nc2c[nH]c(=O)[nH]c2=O)c(Cl)c1,x,-1%,x,x,x,x
O=C(NNc1nc2c(F)cccc2s1)C1=COCCO1,3%,1%,1%,-2%,3%,0%
COc1ccc(C2NC(=O)N(C)C3=C2C(=O)N(c2cccc(Cl)c2)C3)cc1 (centres undefined),x,-10%,x,x,-10%,x
O=C(Cn1nc(-c2ccccc2)nc(Cc2ccccc2)c1=O)Nc1ccc(Cl)cc1,x,-1%,x,x,x,x
COc1ccc(NC(=S)N2CCC(C(=O)c3ccc(OC)cc3)CC2)cc1,0%,12µM*,-12%,-3%,x,-1%
